This is part of a sample that, as a whole, favours compounds with a hit. Of some 83,000 tested, about 20% had one in any assay.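 Compound tested at a single concentration for 48 hours in 96-well plates; a percent growth value below 10 was scored as active.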
Assays:
Experiment in all cases: NCI-60 one-dose screen, 48 h (100 = growth as untreated, 0 = no growth, -100 = all killed)
[1] = test system: HCT-15 colon; conditions: 10 µM
[2] = test system: HT29 colon; conditions: 10 µM
[3] = test system: SNB-75 CNS; conditions: 10 µM
[4] = test system: SNB-19 CNS; conditions: 10 µM
[5] = test system: U251 CNS; conditions: 10 µM
[6] = test system: PC-3 prostate; conditions: 10 µM
[7] = test system: SK-MEL-5 melanoma; conditions: 10 µM
[8] = test system: UACC-62 melanoma; conditions: 10 µM unless noted
[9] = test system: LOX IMVI melanoma; conditions: 10 µM
[10] = test system: SK-MEL-28 melanoma; conditions: 10 µM
[11] = test system: SK-MEL-2 melanoma; conditions: 10 µM
[12] = test system: EKVX NSCLC; conditions: 10 µM
[13] = test system: SN12C renal; conditions: 10 µM
[14] = test system: TK-10 renal; conditions: 10 µM unless noted
[15] = test system: ACHN renal; conditions: 10 µM
[16] = test system: CAKI-1 renal; conditions: 10 µM
[17] = test system: A498 renal; conditions: 10 µM
[18] = test system: CCRF-CEM leukemia; conditions: 10 µM
[19] = test system: MOLT-4 leukemia; conditions: 10 µM
[20] = test system: UO-31 renal; conditions: 10 µM

Measured: growth

C=CCNc1ccccc1
inactive: [1] 106% | [2] 98.4% | [3] 82.7% | [4] 91.5% | [5] 106% | [6] 85.2% | [7] 102% | [8] 89.9% | [9] 93.7% | [10] 99.9% | [11] 95.5% | [12] 108% | [13] 94.1% | [14] 95.7% | [15] 101% | [16] 114% | [17] 119% | [18] 93.6% | [19] 95.4%

COc1cccc(O)c1O
inactive: [1] 38.4% | [2] 104% | [3] 56.3% | [4] 65.1% | [5] 65.1% | [6] 79.5% | [7] 55.9% | [8] 45.5% | [9] 53.7% | [10] 74.1% | [11] 72.4% | [12] 99.6% | [13] 74.5% | [20] 70.3% | [14] 91.2% | [15] 73.2% | [18] 63.8% | [19] 64.8%

C/C(=N/NC(N)=O)c1ccco1
inactive: [1] 102% | [2] 99.5% | [3] 91.5% | [4] 101% | [5] 96.8% | [6] 76.3% | [7] 105% | [8] 102% | [9] 95.4% | [10] 117% | [11] 108% | [12] 100% | [13] 110% | [20] 95.8% | [15] 102% | [16] 102% | [17] 111% | [18] 106% | [19] 89.9%

S=c1[nH]ccn1-c1ccccc1Cl
inactive: [1] 107% | [2] 104% | [3] 95.4% | [4] 102% | [5] 99.2% | [6] 95.2% | [7] 112% | [8] 107% | [9] 100% | [10] 101% | [11] 118% | [12] 112% | [13] 116% | [20] 94.2% | [14] 128% | [15] 101% | [17] 101% | [18] 96.6% | [19] 97.4%

Cc1cc(C(C)(C)C)cc(C)c1Br
inactive: [1] 109% | [2] 113% | [3] 94.6% | [4] 106% | [5] 113% | [6] 75.3% | [7] 111% | [8] 108% | [9] 96.1% | [10] 109% | [11] 105% | [12] 100% | [13] 100% | [14] 113% | [15] 104% | [16] 93.5% | [17] 104% | [18] 92.2% | [19] 99%

COc1ccccc1N=Nc1c(O)ccc2cc(S(=O)(=O)O)ccc12
inactive: [1] 107% | [2] 96.7% | [3] 69.6% | [4] 100% | [5] 99.5% | [6] 92.6% | [7] 103% | [8] 100% | [9] 100% | [10] 111% | [11] 96.4% | [12] 95.2% | [13] 102% | [20] 84.7% | [14] 113% | [15] 98.1% | [18] 105% | [19] 104%

C=CCNC(=O)c1ccc(OC)cc1
inactive: [1] 108% | [2] 129% | [3] 117% | [4] 92.1% | [5] 101% | [6] 104% | [7] 103% | [8] 99.1% | [9] 111% | [10] 144% | [11] 97.6% | [12] 109% | [13] 99.1% | [20] 74.7% | [14] 120% | [15] 106% | [17] 133% | [18] 98.4% | [19] 102%

O=[N+]([O-])c1ccc(-c2ncc(-c3ccc(Br)cc3)o2)cc1
inactive: [1] 96.5% | [2] 98.3% | [3] 122% | [4] 99.9% | [5] 95.8% | [6] 89.8% | [7] 89.4% | [8] 93.3% | [9] 104% | [10] 114% | [11] 99.1% | [12] 101% | [13] 103% | [20] 84.5% | [14] 108% | [15] 94.2% | [17] 68.4% | [18] 92.6% | [19] 97.6%

N#CSc1cc(S(N)(=O)=O)ccc1N
inactive: [1] 108% | [2] 101% | [3] 85.5% | [4] 102% | [5] 101% | [6] 109% | [7] 101% | [8] 104% | [9] 99.9% | [10] 102% | [11] 104% | [12] 115% | [13] 101% | [14] 106% | [15] 112% | [16] 124% | [17] 118% | [19] 84.5%

From PubChem BioAssay (NCI)
